The nature of experiment [1]: growth inhibition of DIPG glioma cells, dose response, cell-based, SU-DIPG-XVII, MIPE5.0, CellTiter-Glo, qHTS (AID 1347060; cut-off not given, nearly all actives have AC50 up to about 26 µM;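 for AC50: cells exposed to compound for 48 hours before viability readout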). The settings on record: SU-DIPG-XVII viability, CellTiter-Glo ATP luminescence.
The nature of experiment [2]: growth inhibition of DIPG glioma cells, dose response, cell-based, SU-DIPG-XIII, MIPE4.0, CellTiter-Glo, qHTS (AID 1347061; cut-off not given, nearly all actives have AC50 up to about 37 µM;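 note: cells exposed to compound for 48 hours before readout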). The settings on record: SU-DIPG-XIII viability, CellTiter-Glo ATP luminescence. Background: ATP-based viability assays read luminescence as a measure of living cells.
Experiment [3] in a line: growth inhibition of DIPG glioma cells, dose response, cell-based, SU-DIPG-IV, MIPE4.0, CellTiter-Glo, qHTS (AID 1347063; cut-off not given, nearly all actives have AC50 up to about 30 µM;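 note: compound exposure lasted 48 hours before the viability readout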). Particulars: SU-DIPG-IV viability, CellTiter-Glo ATP luminescence.
Experiment [4] in a line: SU-DIPG-VI glioma cell viability, MIPE4.0 library, CellTiter-Glo luminescence, qHTS (AID 1347066; cut-off not given, nearly all actives have AC50 up to about 30 µM;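 note: cells exposed to compound for 48 hours before readout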). The settings on record: CellTiter-Glo ATP luminescence.
A short description of experiment [5]: JHH-DIPG-1 glioma cell viability, MIPE5.0 library, CellTiter-Glo luminescence, qHTS (AID 1347067; cut-off not given, nearly all actives have AC50 up to about 26 µM;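 note: cells exposed to compound for 48 hours before readout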). The settings on record: JHH-DIPG-1 glioma viability, CellTiter-Glo ATP luminescence.
The nature of experiment [6]: SU-DIPG-XXV glioma cell viability, MIPE5.0 library, qHTS (AID 1347068; cut-off not given, nearly all actives have IC50 up to about 30 µM).
Experiment [7] in a line: growth inhibition of DIPG glioma cells, dose response, cell-based, SU-DIPG-XIII, MIPE5.0, CellTiter-Glo, qHTS (AID 1347064; cut-off not given, nearly all actives have AC50 up to about 23 µM;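 for AC50: cells exposed to compound for 48 hours before the viability read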). Particulars: SU-DIPG-XIII viability, CellTiter-Glo ATP luminescence.
Experiment [8] is described as follows: viability loss in pontine glioma line – cell-based, SU-DIPG-XXV, MIPE5.0, CellTiter-Glo, qHTS, dose response (AID 1347065; cut-off not given, nearly all actives have AC50 up to about 26 µM;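 note: cells exposed to compound for 48 hours before ATP readout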). The settings on record: CellTiter-Glo ATP luminescence.
A short description of experiment [9]: modifiers of HSF1 nuclear foci, imaging, Selleck Cancer Library (AID 1347162; in the data active = plate-normalised HSF1 focus index below about 0.46). Particulars: human cells, at 10 µM; SSMD: measured here: HSF1 foci SSMD mean; cell count: measured here: cell number; plate-normalised HSF1 focus index: stronger effect = lower value.
Experiment [10] in a line: growth inhibition of DIPG glioma cells, dose response, cell-based, JHH-DIPG-1, MIPE4.0, CellTiter-Glo, qHTS (AID 1347062; cut-off not given, nearly all actives have AC50 up to about 27 µM). Particulars: JHH-DIPG-1 viability, CellTiter-Glo ATP luminescence.
Experiment [11] is described as follows: sensitizers of A549 cells to miR-34 induction, primary screen, imaging, A549 dox-inducible miR-34, nuclei and caspase counts (AID 1347080;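 active = compounds whose cell count with miR-34 switched on is under 0.7 times the count with it off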). Particulars: A549 miR-34 inducible, Hoechst nuclei count, 48 h.
Experiment [12] can be described thus: survival rescue of mitochondrial mutant cells in low glucose, primary screen, MELAS cybrids, Rieske KO mouse fibroblasts, CellTiter-Glo (AID 1508586;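 active = mean z-score across replicates of 1.96 or higher in either the MELAS or the Rieske mutant cell line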;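 note: z relative to plate mean and SD of compound and empty wells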).
Experiment [13] in a line: ovarian cancer cell viability with rucaparib, profiling panel, oncology-focused library, rucaparib conditional (AID 1508598). Particulars: patient-derived ovarian cancer cells, CellTiter-Glo viability, 144 h, stronger effect = lower value.

Molecules are shown by their SMILES. Records with an inconclusive call do not appear. Active and inactive are the calls of the source.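 Rule for the calls, unless noted: active = normalized viability below 100% at a tested concentration; inactive = the rest.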

These results are taken from PubChem BioAssay.

As for `C[C@]12CC[C@@H]3c4ccc(O)cc4CC[C@H]3[C@@H]1[C@@H](O)[C@@H](O)[C@@H]2O`, the outcome in experiment [1], in experiment [2], in experiment [3], in experiment [4], in experiment [5] and in [6] was inactive.
As a reminder, the AC50 is the midpoint of the concentration-response curve, whichever way the signal moves. For the compound `COc1cc2ncnc(Nc3cccc(Br)c3)c2cc1OC`, the AC50 in experiment [1] was 2.09 µM (active); in experiment [7] it was 14.8 µM (active); in experiment [8], 16.6 µM (active); in experiment [5], 20.9 µM (active). Further, the result in [2] was inactive. Moreover, the SSMD in experiment [9] came out at 2.47. In addition, the cell count in experiment [9] stood at 7590. In experiment [9], the plate-normalised HSF1 focus index was 1.15 (inactive).
For the compound `Cc1cc(C(=O)N2CCN(c3cccc(Cl)c3)CC2)n(-c2ccccc2)n1`, the concentration at half-maximal activity (AC50) was 7.42 µM (active) in [1] and 9.34 µM (active) in experiment [8]. Moreover, the compound was called inactive in [2] and in experiment [4].
For `CO[C@H]1C[C@@H]2CC[C@@H](C)[C@@](O)(O2)C(=O)C(=O)N2CCCC[C@H]2C(=O)O[C@H]([C@H](C)C[C@@H]2CC[C@@H](OC(=O)C(C)(CO)CO)[C@H](OC)C2)CC(=O)[C@H](C)/C=C(\C)[C@@H](O)[C@@H](OC)C(=O)[C@H](C)C[C@H](C)/C=C/C=C/C=C/1C`, the AC50 in experiment [1] is 14.4 µM (active); in [8], 12.9 µM (active); in [4], 9.35 µM (active); in [5] it was 14.4 µM (active). In addition, the compound was classed as inactive in experiment [2]. In experiment [9], this compound had an SSMD of 0.578. Further, the cell count in [9] is 6900. The plate-normalised HSF1 focus index in experiment [9] was 1.05 (inactive).
For the compound `O=C(O)CCCCCC(=O)NN=C1CCCC1`, the outcome in experiment [1], in [10], in [3], in [7], in experiment [8] and in [4] was inactive. The compound was classed as inactive in experiment [5] and in experiment [6].
Usually viability stands for a read-out of living cells in per cent, often relative to untreated cells. With `CN1CCN(CCOc2cc(OC3CCOCC3)c3c(Nc4c(Cl)ccc5c4OCO5)ncnc3c2)CC1`, the call in [1], in [2], in [8], in experiment [5] and in experiment [6] was inactive. Further, the fold change in experiment [11] (stronger effect = lower value, cell number ratio, induced over uninduced) was 0.876 (inactive); in [11] (measured here: relative caspase fold change +Dox/-Dox), 1. Also, the cell count was 1170 in experiment [11] (measured here: total cells with miR-34 induction, stronger effect = lower value); 1330 in experiment [11] (measured here: total cells without miR-34 induction); 7430 in experiment [9]. In [9], this compound had an SSMD of -0.947. Also, in [9], the plate-normalised HSF1 focus index was 0.94 (inactive). In addition, the z-score in [12] (MELAS cybrid survival, CellTiter-Glo 48 h, stronger effect = higher value) is 0.931 (inactive); in experiment [12] (Rieske KO mouse fibroblast survival, CellTiter-Glo 72 h), -0.384. Moreover, the viability in [13] (at 0.000305 µM, OCI-C5x cells, with rucaparib 10 µM, 100% = cells with rucaparib alone) was 98.7% (active); in experiment [13] (at 0.000305 µM, OCI-C5x cells, without rucaparib) it was 98.5% (active); in experiment [13] (at 0.000305 µM, OCI-P5x cells, with rucaparib 20 µM, 100% = cells with rucaparib alone), 98.8% (active); in experiment [13] (at 0.000305 µM, OCI-P5x cells, without rucaparib), 104% (inactive); in [13] (at 0.00122 µM, OCI-C5x cells, with rucaparib 10 µM, 100% = cells with rucaparib alone) it was 107% (inactive); in experiment [13] (at 0.00122 µM, OCI-C5x cells, without rucaparib), 98.2% (active). Also, the viability is 102% (inactive) in [13] (at 0.00122 µM, OCI-P5x cells, with rucaparib 20 µM, 100% = cells with rucaparib alone); 90.6% (active) in experiment [13] (at 0.00122 µM, OCI-P5x cells, without rucaparib); 97.5% (active) in experiment [13] (at 0.00488 µM, OCI-C5x cells, with rucaparib 10 µM, 100% = cells with rucaparib alone); 94.4% (active) in [13] (at 0.00488 µM, OCI-C5x cells, without rucaparib); 102% (inactive) in [13] (at 0.00488 µM, OCI-P5x cells, with rucaparib 20 µM, 100% = cells with rucaparib alone); 91.3% (active) in experiment [13] (at 0.00488 µM, OCI-P5x cells, without rucaparib). Further, the viability in experiment [13] (at 0.0195 µM, OCI-C5x cells, with rucaparib 10 µM, 100% = cells with rucaparib alone) was 107% (inactive); in experiment [13] (at 0.0195 µM, OCI-C5x cells, without rucaparib), 94.6% (active); in [13] (at 0.0195 µM, OCI-P5x cells, with rucaparib 20 µM, 100% = cells with rucaparib alone) it was 96.6% (active); in experiment [13] (at 0.0195 µM, OCI-P5x cells, without rucaparib), 89% (active); in experiment [13] (at 0.0781 µM, OCI-C5x cells, with rucaparib 10 µM, 100% = cells with rucaparib alone) it was 105% (inactive); in experiment [13] (at 0.0781 µM, OCI-C5x cells, without rucaparib), 94.2% (active). Also, the viability in experiment [13] (at 0.0781 µM, OCI-P5x cells, with rucaparib 20 µM, 100% = cells with rucaparib alone) is 82.4% (active); in [13] (at 0.0781 µM, OCI-P5x cells, without rucaparib), 83% (active); in experiment [13] (at 0.313 µM, OCI-C5x cells, with rucaparib 10 µM, 100% = cells with rucaparib alone), 104% (inactive); in experiment [13] (at 0.313 µM, OCI-C5x cells, without rucaparib), 95.8% (active); in [13] (at 0.313 µM, OCI-P5x cells, with rucaparib 20 µM, 100% = cells with rucaparib alone) it was 69% (active); in experiment [13] (at 0.313 µM, OCI-P5x cells, without rucaparib) it was 72.2% (active). Further, the viability in [13] (at 1.25 µM, OCI-C5x cells, with rucaparib 10 µM, 100% = cells with rucaparib alone) was 91.7% (active); in experiment [13] (at 1.25 µM, OCI-C5x cells, without rucaparib), 87.9% (active); in experiment [13] (at 1.25 µM, OCI-P5x cells, with rucaparib 20 µM, 100% = cells with rucaparib alone), 58.9% (active); in [13] (at 1.25 µM, OCI-P5x cells, without rucaparib), 64.4% (active); in experiment [13] (at 5 µM, OCI-C5x cells, with rucaparib 10 µM, 100% = cells with rucaparib alone) it was 32.8% (active); in experiment [13] (at 5 µM, OCI-C5x cells, without rucaparib), 53.2% (active). Also, the viability in [13] (at 5 µM, OCI-P5x cells, with rucaparib 20 µM, 100% = cells with rucaparib alone) was 5.51% (active); in [13] (at 5 µM, OCI-P5x cells, without rucaparib) it was 52.2% (active).
